About 79,000 compounds went through this panel and 15% of them were active in at least one assay; those are over-represented in the sample as a whole. A number with no mark means an inactive call. Active and inactive are the calls of the source. Cut-off read from the data, not from the text of the source: active = growth inhibition above about 70%; inactive = the rest.
Experiment: NCI Yeast Anticancer Drug Screen. Data for the CLN2oe strain (AID 163);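 note: 0% = growth of vehicle-only control cultures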
Conditions: S. cerevisiae CLN2oe strain, stronger effect = higher value
Method: Growth inhibition of yeast strains with defined genetic alterations is measured as a screen for potential anti-cancer activity. Selected strains with alterations in DNA damage repair or cell cycle control were exposed to compounds and growth inhibition was measured relative to vehicle treated controls. The strain used in this assay is CLN2oe

Compound | growth inhibition (at 1.2 µM) [%] | growth inhibition (at 3.7 µM) [%] | growth inhibition (at 11.0 µM) | growth inhibition (at 33.0 µM) | growth inhibition (at 100.0 µM)
NC(CCCCCCCCCCCCC(N)C(=O)c1ccccc1)C(=O)c1ccccc1 (stereo not given) | -9 | -20 | 52% | 91% (active) | 95% (active)
CC(C)=CCc1c2c(c(O)c3c(=O)c(-c4ccc(O)c(O)c4)coc13)C=CC(C)(C)O2 | -32 | -5 | 95% (active) | 91% (active) | 81% (active)
O=C(O)CNC(c1ccccc1)(c1ccccc1)c1ccccc1 | -14 | -12 | -6% | 85% (active) | 98% (active)
Cc1ccc(S(=O)(=O)N/N=C/C(Br)=C(/Br)C(=O)O)cc1 | 3 | 8 | 21% | 54% | 43%
Cc1cc(Cl)ccc1NC(=O)/C(Cl)=C(/Cl)C(=O)O | -1 | 3 | 1% | 11% | 99% (active)
CCO/C=C1\SC(=S)N(c2ccc(OCC)cc2)C1=O | -8 | -1 | 4% | 21% | 57%
COC(=O)C(Cl)(Cl)N=Nc1c(Cl)cc(Cl)c(C)c1Cl | 36 | 22 | 97% (active) | 99% (active) | 99% (active)
CC1(c2ccccc2)O[C@@H]2C[C@H]3[C@@H]4CCC5=CC(=O)C=C[C@]5(C)[C@@]4(F)[C@@H](O)C[C@]3(C)[C@]2(C(=O)CO)O1 (stereo not given in full) | -5 | -11 | -4% | 53% | 98% (active)

Source: PubChem BioAssay (NCI)
